Data reported in the supplement of paper PMC10849652.
Targets with a hit are over-represented here; the source holds about 7,900 in all. About 0.6% of all pairs of compound and target were hits.

Legend:
Experiment in all cases: log2 fold change, soluble protein after heating vs DMSO (PISA); higher = thermal stabilisation; K562 cells, 10 uM, 30 min; active = over 0.2 and 3.5 SD of the protein, either way, in both replicates (recomputed)
[1] = compound: CC[C@@H]1C(=O)N(C)c2cnc(Nc3ccc(C(=O)NC4CCN(C)CC4)cc3OC)nc2N1C1CCCC1
Outline: (§1)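 Soluble protein was defined as the supernatant after 21,000xg for 90 min. It came from K562 cells at 2×10^6 cells/mL given 10 μM compound for 30 min, heated in aliquots for 3 min across 48°C-58°C, pooled, and extracted in PBS with 0.5% NP-40 at 4°C, and was quantified by TMTpro 16plex LC-MS/MS with equalised channel sums. Thermal stability against control samples, from duplicates, is reported as log2 fold change.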

[2] = compound: CC[C@@H]1C(=O)N(C)c2cnc(Nc3ccc(C(=O)N[C@H]4CC[C@H](N5CCN(CC6CC6)CC5)CC4)cc3OC)nc2N1C(C)C [volasertib]
Outline: as §1

[3] = compound: CC[C@H](C)N1C=C(C2=C(C=C(C=C21)C3=CN=C(C=C3)N4CCNCC4)C(=O)NCC5=C(C=C(NC5=O)C)C)C
Outline: as §1

[4] = compound: CC[C@H](C)[C@@H](C(=O)N[C@@H]([C@@H](C)O)C(=O)N[C@@H](CC(C)C)C(=O)[C@]1(CO1)C)NC(=O)[C@H]([C@@H](C)CC)N(C)C(=O)C [epoxomicin]
Outline: as §1

[5] = compound: CCn1c(C(=O)N(C2CC2)C2CC2)cc2c3c(ncn3C)c(Nc3cc(C)n(C)n3)nc21
Outline: as §1

[6] = compound: CCn1cc(-c2ccnc3[nH]c(-c4cccc(CN(C)C)c4)cc23)c(-c2ccc(NC(=O)N(C)C)cc2)n1
Outline: as §1

[7] = compound: CN(C)CC(=O)Nc1ccc2[nH]c(=O)c3ccccc3c2c1
Outline: as §1

[8] = compound: CN(CCOC1=CC=C(C=C1)C[C@H]2C(=O)NC(=O)S2)C3=CC=CC=N3 (racemic) [rosiglitazone]
Outline: as §1

[9] = compound: CN1C2=C(C3=C1C(=O)N(N=C3)CC4=CC(=CC=C4)N)SC(=C2)S(=O)C
Outline: as §1

[10] = compound: CN1CCC(CNc2ccc3ncc(-c4cccc(OC(F)(F)F)c4)n3n2)CC1
Outline: as §1

[11] = compound: CN1CCN(CCOc2cc(OC3CCOCC3)c3c(Nc4c(Cl)ccc5c4OCO5)ncnc3c2)CC1 [saracatinib]
Outline: as §1

[12] = compound: CN1CCN(c2nc(C3=C(c4c[nH]c5ccccc45)C(=O)NC3=O)c3ccccc3n2)CC1 [sotrastaurin]
Outline: as §1

[13] = compound: CN1CC[C@H](c2c(O)cc(O)c3c(=O)cc(-c4ccccc4Cl)oc23)[C@H](O)C1 [alvocidib]
Outline: as §1

[14] = compound: CN1CCc2c(c3ccccc3n2Cc2ccc(C(=O)NO)cc2)C1 [Tubastatin A]
Outline: as §1

[15] = compound: CNC(=O)C1=CC=CC=C1NC2=NC(=NC=C2Cl)NC3=C(C=C(C=C3)N4CCOCC4)OC
Outline: as §1

[16] = compound: CNC(=O)c1ccc(Nc2ncc(C(F)(F)F)c(NCc3nccnc3N(C)S(C)(=O)=O)n2)cc1 [defactinib]
Outline: as §1

[17] = compound: CNCc1ccc(-c2[nH]c3cc(F)cc4c3c2CCNC4=O)cc1 [rucaparib]
Outline: as §1

[18] = compound: CNc1nc(-c2ccc3c(N)n[nH]c3c2)cc(N2C[C@@H](C(=O)NC3CCCCC3)CC[C@H]2C)n1
Outline: as §1

[19] = compound: COC(=O)N[C@@H](C)CNc1nccc(-c2cn(C(C)C)nc2-c2cc(Cl)cc(NS(C)(=O)=O)c2F)n1 [encorafenib]
Outline: as §1

[20] = compound: COC(=O)[C@H](CCSC)NC(=O)C1=C(C=C(C=C1)NC[C@H](CS)N)C2=CC=CC=C2
Outline: as §1

Measured: log2 fold change

DCTN1 isoform 4 (UniProt Q14203)
Sequence of UniProt Q14203 (Q14203 whole entry, looked up): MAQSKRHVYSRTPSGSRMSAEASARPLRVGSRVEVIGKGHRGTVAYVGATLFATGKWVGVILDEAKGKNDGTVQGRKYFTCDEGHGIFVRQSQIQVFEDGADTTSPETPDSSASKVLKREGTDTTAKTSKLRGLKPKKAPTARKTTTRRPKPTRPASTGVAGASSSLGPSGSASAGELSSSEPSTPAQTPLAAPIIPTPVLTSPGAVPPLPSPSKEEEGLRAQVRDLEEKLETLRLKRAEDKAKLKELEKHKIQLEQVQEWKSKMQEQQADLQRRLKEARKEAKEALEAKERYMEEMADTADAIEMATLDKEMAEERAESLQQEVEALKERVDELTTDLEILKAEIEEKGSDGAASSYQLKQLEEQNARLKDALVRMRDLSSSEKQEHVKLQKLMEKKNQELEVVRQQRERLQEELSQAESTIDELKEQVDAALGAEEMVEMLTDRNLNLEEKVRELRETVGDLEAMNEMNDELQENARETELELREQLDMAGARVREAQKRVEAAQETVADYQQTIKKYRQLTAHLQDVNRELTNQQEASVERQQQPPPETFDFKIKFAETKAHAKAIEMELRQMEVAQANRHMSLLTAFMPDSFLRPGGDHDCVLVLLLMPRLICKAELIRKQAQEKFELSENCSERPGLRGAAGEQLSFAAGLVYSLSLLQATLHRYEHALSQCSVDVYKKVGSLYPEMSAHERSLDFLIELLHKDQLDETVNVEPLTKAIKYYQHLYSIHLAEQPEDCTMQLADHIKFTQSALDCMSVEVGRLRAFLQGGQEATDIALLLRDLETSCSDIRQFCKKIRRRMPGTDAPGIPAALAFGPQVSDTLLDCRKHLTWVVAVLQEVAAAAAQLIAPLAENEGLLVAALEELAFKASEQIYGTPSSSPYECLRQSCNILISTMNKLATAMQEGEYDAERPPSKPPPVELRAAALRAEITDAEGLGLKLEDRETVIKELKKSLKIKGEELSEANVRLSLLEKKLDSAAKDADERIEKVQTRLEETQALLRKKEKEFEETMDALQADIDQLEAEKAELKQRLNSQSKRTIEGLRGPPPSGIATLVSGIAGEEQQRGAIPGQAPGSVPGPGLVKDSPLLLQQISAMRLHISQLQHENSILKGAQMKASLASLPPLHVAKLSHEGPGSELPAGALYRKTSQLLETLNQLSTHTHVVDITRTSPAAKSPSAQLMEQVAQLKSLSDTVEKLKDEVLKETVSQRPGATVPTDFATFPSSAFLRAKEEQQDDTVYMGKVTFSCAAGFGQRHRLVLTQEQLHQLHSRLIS
inactive: [1] 0.01 | [2] -0.1 | [3] 0.078 | [4] 0.02 | [5] -0.157 | [6] -0.024 | [7] 0.052 | [8] 0.086 | [9] 0.149 | [10] -0.096 | [11] -0.126 | [12] -0.159 | [13] -0.083 | [14] 0.079 | [15] -0.056 | [16] -0.037 | [17] 0.227 | [18] 0.074 | [19] 0.083 | [20] -0.068

EXOC8 (UniProt Q8IYI6)
Sequence of UniProt Q8IYI6 (Q8IYI6 whole entry, looked up): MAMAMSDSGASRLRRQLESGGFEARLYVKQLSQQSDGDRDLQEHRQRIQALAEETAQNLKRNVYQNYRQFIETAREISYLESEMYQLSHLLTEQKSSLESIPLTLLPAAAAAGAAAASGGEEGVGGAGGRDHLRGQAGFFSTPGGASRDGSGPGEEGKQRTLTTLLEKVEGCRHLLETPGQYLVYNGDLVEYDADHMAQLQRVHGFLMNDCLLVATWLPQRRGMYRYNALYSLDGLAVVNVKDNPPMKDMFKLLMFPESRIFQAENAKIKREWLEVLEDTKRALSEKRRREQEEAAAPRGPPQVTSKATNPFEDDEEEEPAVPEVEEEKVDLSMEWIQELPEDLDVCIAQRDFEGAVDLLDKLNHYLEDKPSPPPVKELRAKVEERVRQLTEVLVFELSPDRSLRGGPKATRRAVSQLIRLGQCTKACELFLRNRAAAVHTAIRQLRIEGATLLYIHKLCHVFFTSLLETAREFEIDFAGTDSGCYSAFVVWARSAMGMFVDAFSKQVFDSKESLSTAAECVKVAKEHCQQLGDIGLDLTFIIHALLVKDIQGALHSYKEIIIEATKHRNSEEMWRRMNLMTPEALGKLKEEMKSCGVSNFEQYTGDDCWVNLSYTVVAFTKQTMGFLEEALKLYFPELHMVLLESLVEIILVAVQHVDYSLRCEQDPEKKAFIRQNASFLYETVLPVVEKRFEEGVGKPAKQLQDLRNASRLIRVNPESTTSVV
inactive: [1] -0.212 | [3] 0.045 | [4] -0.004 | [5] -0.088 | [6] 0.003 | [7] 0.073 | [8] 0.05 | [9] 0.009 | [11] -0.015 | [12] -0.196 | [13] -0.031 | [14] -0.012 | [15] 0.056 | [16] -0.069 | [17] 0.016 | [18] 0.112 | [19] 0.094 | [20] -0.047
active: [2] -0.367 | [10] -0.295

CTSB (UniProt P07858)
active: [1] -1.16 | [2] -1.72 | [10] -0.936
inactive: [3] -0.009 | [4] -0.011 | [5] 0.017 | [6] -0.047 | [7] 0.021 | [8] -0.007 | [9] -0.07 | [11] 0.05 | [12] 0.064 | [13] 0 | [14] 0.002 | [15] 0.052 | [16] -0.014 | [17] -0.073 | [18] -0.009 | [19] 0.013 | [20] -0.008

CYP51A1 (UniProt Q16850)
Sequence of UniProt Q16850 (Q16850 whole entry, looked up): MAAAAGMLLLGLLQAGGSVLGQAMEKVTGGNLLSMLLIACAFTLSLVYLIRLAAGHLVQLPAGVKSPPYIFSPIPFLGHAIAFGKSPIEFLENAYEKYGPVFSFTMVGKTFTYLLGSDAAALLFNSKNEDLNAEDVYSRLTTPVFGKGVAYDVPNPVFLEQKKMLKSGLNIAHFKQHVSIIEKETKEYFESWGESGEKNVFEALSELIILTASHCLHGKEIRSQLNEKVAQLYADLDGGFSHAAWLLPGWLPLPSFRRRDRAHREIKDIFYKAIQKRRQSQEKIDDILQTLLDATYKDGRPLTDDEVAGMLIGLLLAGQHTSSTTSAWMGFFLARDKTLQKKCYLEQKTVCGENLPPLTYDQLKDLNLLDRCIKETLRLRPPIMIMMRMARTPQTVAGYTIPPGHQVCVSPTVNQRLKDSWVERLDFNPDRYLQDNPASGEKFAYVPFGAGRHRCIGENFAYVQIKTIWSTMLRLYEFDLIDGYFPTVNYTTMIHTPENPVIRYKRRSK
inactive: [1] 0.019 | [2] 0.132 | [3] 0.052 | [4] -0.061 | [5] 0.058 | [6] 0.015 | [7] 0.015 | [8] -0.056 | [9] 0.072 | [11] -0.072 | [12] -0.029 | [13] 0.027 | [14] -0.024 | [15] 0.065 | [16] 0 | [17] 0.162 | [18] 0.212 | [19] 0.029 | [20] -0.135
active: [10] -0.331

ERCC6 (UniProt Q03468)
Sequence of UniProt Q03468 (Q03468 whole entry, looked up): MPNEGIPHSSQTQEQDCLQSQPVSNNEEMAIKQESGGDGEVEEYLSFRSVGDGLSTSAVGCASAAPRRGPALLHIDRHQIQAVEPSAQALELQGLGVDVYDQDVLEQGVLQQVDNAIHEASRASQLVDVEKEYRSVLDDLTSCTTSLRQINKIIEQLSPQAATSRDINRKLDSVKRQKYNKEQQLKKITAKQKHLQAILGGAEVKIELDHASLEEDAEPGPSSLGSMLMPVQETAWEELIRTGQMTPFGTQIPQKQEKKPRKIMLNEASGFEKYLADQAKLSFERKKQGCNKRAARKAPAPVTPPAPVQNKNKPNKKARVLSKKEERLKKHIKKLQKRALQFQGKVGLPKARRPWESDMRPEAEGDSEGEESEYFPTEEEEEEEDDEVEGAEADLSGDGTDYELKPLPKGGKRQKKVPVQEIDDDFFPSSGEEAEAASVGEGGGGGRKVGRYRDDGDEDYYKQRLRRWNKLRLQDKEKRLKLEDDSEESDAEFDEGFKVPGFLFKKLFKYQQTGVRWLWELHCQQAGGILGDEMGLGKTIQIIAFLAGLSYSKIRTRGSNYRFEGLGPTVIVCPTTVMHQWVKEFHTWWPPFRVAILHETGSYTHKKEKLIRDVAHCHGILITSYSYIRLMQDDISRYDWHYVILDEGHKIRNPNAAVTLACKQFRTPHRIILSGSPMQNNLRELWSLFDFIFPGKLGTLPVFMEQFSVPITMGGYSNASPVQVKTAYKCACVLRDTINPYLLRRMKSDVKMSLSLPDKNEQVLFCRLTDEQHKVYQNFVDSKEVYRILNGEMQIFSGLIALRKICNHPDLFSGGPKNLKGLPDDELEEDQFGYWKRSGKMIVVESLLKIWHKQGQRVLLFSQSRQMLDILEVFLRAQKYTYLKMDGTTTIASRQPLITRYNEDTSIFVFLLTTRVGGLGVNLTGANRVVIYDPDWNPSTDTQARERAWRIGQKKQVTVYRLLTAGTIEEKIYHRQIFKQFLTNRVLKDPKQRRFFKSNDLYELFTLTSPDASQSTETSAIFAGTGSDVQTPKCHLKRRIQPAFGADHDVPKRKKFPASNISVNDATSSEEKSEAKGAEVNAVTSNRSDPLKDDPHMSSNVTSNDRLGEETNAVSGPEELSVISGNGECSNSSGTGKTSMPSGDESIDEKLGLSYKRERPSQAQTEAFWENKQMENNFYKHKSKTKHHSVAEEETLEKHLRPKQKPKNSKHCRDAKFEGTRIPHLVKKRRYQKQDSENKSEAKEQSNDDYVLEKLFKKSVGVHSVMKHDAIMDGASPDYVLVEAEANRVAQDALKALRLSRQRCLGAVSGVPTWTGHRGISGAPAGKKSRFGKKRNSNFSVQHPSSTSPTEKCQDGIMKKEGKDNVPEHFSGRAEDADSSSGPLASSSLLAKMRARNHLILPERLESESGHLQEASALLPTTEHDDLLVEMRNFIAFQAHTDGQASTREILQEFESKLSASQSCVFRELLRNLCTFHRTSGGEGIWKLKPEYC
inactive: [1] 0.072 | [2] -0.135 | [3] -0.06 | [4] 0.015 | [5] 0.074 | [6] -0.091 | [7] 0.004 | [8] -0.221 | [9] -0.009 | [10] 0.08 | [11] -0.006 | [12] 0.169 | [13] -0.04 | [14] -0.093 | [15] 0.126 | [16] 0.016 | [17] 0 | [18] -0.085 | [19] -0.088 | [20] 0.055

DHRS1 (UniProt Q96LJ7)
Sequence of UniProt Q96LJ7 (Q96LJ7 whole entry, looked up): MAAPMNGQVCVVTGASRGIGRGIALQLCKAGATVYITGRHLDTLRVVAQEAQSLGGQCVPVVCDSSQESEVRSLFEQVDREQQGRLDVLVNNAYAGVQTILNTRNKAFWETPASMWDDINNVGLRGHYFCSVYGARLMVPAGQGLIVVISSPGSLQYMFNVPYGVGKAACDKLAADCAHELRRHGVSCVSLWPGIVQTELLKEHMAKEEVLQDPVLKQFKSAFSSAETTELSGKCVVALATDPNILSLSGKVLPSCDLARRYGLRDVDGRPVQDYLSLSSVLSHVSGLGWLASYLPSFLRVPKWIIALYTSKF
inactive: [1] 0.164 | [2] 0.302 | [3] 0.039 | [4] -0.062 | [5] 0.034 | [6] -0.098 | [7] -0.048 | [8] -0.022 | [9] -0.051 | [10] 0.065 | [11] -0.074 | [12] 0.153 | [13] -0.018 | [14] 0.022 | [15] 0.375 | [16] -0.007 | [17] 0.031 | [18] 0.392 | [19] -0.116 | [20] -0.116

DHFR (UniProt P00374)
Sequence of UniProt P00374 (P00374 whole entry, looked up): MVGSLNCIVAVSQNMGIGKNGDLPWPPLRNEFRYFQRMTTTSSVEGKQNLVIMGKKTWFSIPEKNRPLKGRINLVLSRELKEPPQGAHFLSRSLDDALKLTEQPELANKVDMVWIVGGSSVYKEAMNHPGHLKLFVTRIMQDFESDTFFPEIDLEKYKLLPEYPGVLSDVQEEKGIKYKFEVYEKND
inactive: [1] 0.002 | [2] -0.11 | [3] 0.088 | [4] -0.013 | [5] -0.101 | [6] -0.077 | [7] 0.091 | [8] 0.046 | [9] 0.113 | [11] -0.193 | [13] 0.215 | [15] -0.115 | [16] -0.109 | [17] 0.39 | [18] 0.036 | [19] 0.109 | [20] -0.059
active: [10] 1.64 | [12] 1.66 | [14] 1.77

ECH1 (UniProt Q13011)
Sequence of UniProt Q13011 (Q13011 whole entry, looked up): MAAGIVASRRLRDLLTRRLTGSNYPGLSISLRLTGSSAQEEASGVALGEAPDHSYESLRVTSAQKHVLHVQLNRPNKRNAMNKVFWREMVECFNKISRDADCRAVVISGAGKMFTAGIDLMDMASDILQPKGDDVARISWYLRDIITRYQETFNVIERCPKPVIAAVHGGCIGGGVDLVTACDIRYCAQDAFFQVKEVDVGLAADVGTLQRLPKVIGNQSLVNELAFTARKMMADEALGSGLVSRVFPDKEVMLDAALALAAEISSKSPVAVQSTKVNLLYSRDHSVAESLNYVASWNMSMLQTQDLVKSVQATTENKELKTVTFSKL
active: [10] 0.694 | [12] 0.727 | [14] 0.519
inactive: [1] 0.019 | [2] 0.276 | [3] 0.024 | [4] 0.036 | [5] -0.032 | [6] -0.021 | [7] 0.023 | [8] 0.052 | [9] -0.041 | [11] -0.037 | [13] 0.053 | [15] 0.122 | [16] -0.023 | [17] -0.012 | [18] -0.031 | [19] -0.035 | [20] -0.024
